Data as given in PubChem BioAssay (EPA / NIEHS).
Records with an inconclusive call do not appear. Activity calls are given as the source filed them. Rule for the calls, unless noted: active = hit-call score of the fitted dose curve at least 0.9, where 1 is the maximum; inconclusive = response in the unintended direction; inactive = score below 0.9.

target: Agonist Androgen Response Element (ARE), AR (gene 367) (UniProt P10275); assay: OT_AR_ARELUC_AG_1440: Odyssey Thera (OT) 24-hour CHO-K1 Luciferase Assay for Agonist Androgen Response Element (ARE) (AID 2283379)
Sequence (P10275 whole entry, looked up): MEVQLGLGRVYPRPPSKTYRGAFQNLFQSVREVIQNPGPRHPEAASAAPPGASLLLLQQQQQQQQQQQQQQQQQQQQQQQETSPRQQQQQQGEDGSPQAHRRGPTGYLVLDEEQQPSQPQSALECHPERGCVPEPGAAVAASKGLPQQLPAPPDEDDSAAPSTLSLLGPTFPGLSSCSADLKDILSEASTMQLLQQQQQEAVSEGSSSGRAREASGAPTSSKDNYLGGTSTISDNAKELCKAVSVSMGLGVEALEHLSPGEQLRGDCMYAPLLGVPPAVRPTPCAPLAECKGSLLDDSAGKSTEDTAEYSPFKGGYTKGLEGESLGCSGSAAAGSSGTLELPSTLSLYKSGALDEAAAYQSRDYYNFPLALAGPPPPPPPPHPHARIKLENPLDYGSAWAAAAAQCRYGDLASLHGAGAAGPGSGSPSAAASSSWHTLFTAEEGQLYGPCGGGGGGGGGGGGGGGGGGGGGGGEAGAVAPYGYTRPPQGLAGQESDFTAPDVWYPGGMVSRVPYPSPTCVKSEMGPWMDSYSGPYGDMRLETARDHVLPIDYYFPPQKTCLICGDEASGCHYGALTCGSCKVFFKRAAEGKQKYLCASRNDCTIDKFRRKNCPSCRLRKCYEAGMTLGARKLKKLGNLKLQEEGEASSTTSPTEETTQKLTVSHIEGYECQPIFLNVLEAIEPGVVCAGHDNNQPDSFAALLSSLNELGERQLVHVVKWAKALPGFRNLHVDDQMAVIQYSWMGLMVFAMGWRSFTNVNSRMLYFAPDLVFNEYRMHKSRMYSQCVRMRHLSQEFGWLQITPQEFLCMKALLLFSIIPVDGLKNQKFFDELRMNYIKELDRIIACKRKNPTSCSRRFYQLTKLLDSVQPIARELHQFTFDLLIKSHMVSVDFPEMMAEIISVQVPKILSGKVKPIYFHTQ
Summary of the method: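 Gain-of-signal reporter endpoint: cells (CHO-K1, hamster) are treated 24 h, luciferin/ATP reagent added, and luminescence compared with DMSO baseline.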

Compound	outcome	AC50
Cc1c(C(=O)c2c[nH]n(C)c2=O)ccc(S(C)(=O)=O)c1C1=NOCC1	inactive	
CN(C)Cc1cc(CN(C)C)c(O)c(CN(C)C)c1	inactive	
CCC[Si](OC)(OC)OC	inactive	
CC(=O)OC1CCCCC1C(C)(C)C (centres undefined)	inactive	
CCCCCCCCCC(C)=O	inactive	
CCCCCCCCCCCCCC(=O)OC(C)C		3.48 µM (active)
COc1cc(O)c(C(=O)c2ccccc2)cc1S(=O)(=O)O	inactive	
O=C(O)c1ccc2c(c1)C(=O)OC2=O	inactive	
Cc1ccc(C)c(OCCCC(C)(C)C(=O)O)c1	inactive	
N#Cc1ccc(C(c2ccc(C#N)cc2)n2cncn2)cc1	inactive	
CC(=O)OCc1ccccc1	inactive	
CCCCC(CC)COC(=O)/C=C/c1ccc(OC)cc1 (centres undefined)	inactive	

target: Estrogen receptor beta (Homo sapiens) (UniProt Q92731); assay: OT_ER_ERbERb_1440: Odyssey Thera (OT) 24-hour HEK293T Protein-Complementation Assay for Estrogen Receptor-beta/-beta Homodimer (AID 2283380);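 note: scored as signal increase over DMSO baseline for both agonists and antagonists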
Sequence (Q92731 whole entry, looked up, the tested form may be a part): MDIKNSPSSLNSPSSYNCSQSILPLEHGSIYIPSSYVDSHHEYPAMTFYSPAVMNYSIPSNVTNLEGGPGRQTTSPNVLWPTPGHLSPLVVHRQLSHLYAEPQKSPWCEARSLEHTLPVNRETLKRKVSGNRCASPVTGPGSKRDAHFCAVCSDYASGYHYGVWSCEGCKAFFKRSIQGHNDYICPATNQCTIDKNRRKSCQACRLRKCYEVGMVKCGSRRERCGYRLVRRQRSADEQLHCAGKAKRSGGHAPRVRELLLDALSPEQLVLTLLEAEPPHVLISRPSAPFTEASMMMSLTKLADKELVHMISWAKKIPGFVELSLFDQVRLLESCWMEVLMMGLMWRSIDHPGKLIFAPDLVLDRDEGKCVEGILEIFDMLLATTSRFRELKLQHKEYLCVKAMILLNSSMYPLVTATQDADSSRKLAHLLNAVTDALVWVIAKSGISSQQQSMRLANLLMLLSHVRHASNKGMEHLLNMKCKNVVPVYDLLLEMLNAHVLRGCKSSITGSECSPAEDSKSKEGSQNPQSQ
Summary of the method: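 HEK293T cells stably expressing ER beta LBD (aa 310-547) homodimer fragment-complementation reporter, dosed 24 h. Cells formaldehyde-fixed, Draq5-stained; gain in nuclear (agonist) or nuclear plus cytoplasmic (antagonist) fluorescence versus DMSO read by laser scanning cytometry.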

Compound	outcome	AC50
Cc1c(C(=O)c2c[nH]n(C)c2=O)ccc(S(C)(=O)=O)c1C1=NOCC1	inactive	
CCC[Si](OC)(OC)OC	inactive	
CCCCC(C=O)CC (centres undefined)	inactive	
CC1(C)[C@@H]2CC[C@@]1(C)C(=O)C2	inactive	
CC(=O)OC1CCCCC1C(C)(C)C (centres undefined)	inactive	
C=C[C@@]1(C)CC(=O)[C@]2(O)[C@@]3(C)[C@@H](O)CCC(C)(C)[C@@H]3[C@H](O)[C@H](OC(C)=O)[C@@]2(C)O1		27.4 µM (active)
CCCCC(CC)COS(=O)(=O)O (centres undefined)	inactive	
CCCCCCCCCC(C)=O	inactive	
CCCCCCCCCCCCCC(=O)OC(C)C	inactive	
CCCCOCCOC(=O)COc1ccc(Cl)cc1Cl	inactive	
CC1=CCC2CC1C2(C)C (centres undefined)	inactive	
CCCCCCCCC(CO)CCCCCC (centres undefined)	inactive	
COc1cc(O)c(C(=O)c2ccccc2)cc1S(=O)(=O)O	inactive	
NC(=O)Nc1ccccc1	inactive	
O=C(O)c1ccc2c(c1)C(=O)OC2=O	inactive	
Cc1ccc(C)c(OCCCC(C)(C)C(=O)O)c1	inactive	
N#Cc1ccc(C(c2ccc(C#N)cc2)n2cncn2)cc1	inactive	
CC(=O)OC(C)c1ccccc1 (centres undefined)	inactive	
CCCCCC(=O)OCC	inactive	
CCOC(=O)c1ccccc1C		29.4 µM (active)
CCCCNC(=S)NCCCC	inactive	
O=C(O)C1CCC(C(=O)O)CC1 (centres undefined)	inactive	
CCOC(=O)C1=NOC(c2ccccc2)(c2ccccc2)C1	inactive	
CC(=O)OCc1ccccc1	inactive	
CCCC=C(C=O)CC	inactive	
C1CNCCN1	inactive	

target: Estrogen receptor (Homo sapiens) (UniProt P03372); assay: OT_ERa_GFPERaERE_0480: Odyssey Thera (OT) 8-hour HeLa Transcription Induction Assay for Estrogen Receptor (AID 2283381; active = hit-call score of the fitted dose curve at least 0.9, where 1 is the maximum; inactive = score below 0.9)
Sequence (P03372 whole entry, looked up): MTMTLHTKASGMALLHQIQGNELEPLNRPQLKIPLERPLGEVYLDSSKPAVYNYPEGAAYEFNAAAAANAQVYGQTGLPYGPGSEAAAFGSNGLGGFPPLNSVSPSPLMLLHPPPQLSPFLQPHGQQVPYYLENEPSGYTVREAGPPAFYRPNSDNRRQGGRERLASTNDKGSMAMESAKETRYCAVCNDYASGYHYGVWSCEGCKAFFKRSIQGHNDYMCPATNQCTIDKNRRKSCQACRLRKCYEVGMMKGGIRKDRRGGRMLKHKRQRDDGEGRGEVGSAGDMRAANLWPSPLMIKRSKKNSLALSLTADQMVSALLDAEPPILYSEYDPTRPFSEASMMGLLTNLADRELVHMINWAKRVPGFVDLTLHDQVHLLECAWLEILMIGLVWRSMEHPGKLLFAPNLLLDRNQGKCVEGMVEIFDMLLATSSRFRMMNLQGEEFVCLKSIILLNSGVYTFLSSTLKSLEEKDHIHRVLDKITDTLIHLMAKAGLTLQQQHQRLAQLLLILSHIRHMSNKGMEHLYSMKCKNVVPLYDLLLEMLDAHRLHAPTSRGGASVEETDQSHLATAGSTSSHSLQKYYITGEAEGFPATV
Summary of the method: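 An 8 h HeLa transcription-induction format with a GFP reporter under ERE control, read by fluorescence microscopy; single endpoint fitted positively with DMSO as baseline.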

Compound	outcome
CC(=O)/C=C/C1C(C)=CCCC1(C)C (centres undefined)	inactive
CN(C)Cc1cc(CN(C)C)c(O)c(CN(C)C)c1	inactive
CCC[Si](OC)(OC)OC	inactive
CCCCC(C=O)CC (centres undefined)	inactive
CC1(C)[C@@H]2CC[C@@]1(C)C(=O)C2	inactive
CC(=O)c1ccccc1O	inactive
O=C(Oc1ccccc1)c1ccccc1O	inactive
CC(=O)OC1CCCCC1C(C)(C)C (centres undefined)	inactive
CCCCC(CC)COS(=O)(=O)O (centres undefined)	inactive
CCCCCCCCCC(C)=O	inactive
CCCCCCCCCCCCCC(=O)OC(C)C	inactive
CCCCOCCOC(=O)COc1ccc(Cl)cc1Cl	inactive
O=C(OCCc1ccccc1)c1ccccc1	inactive
CC1=CCC2CC1C2(C)C (centres undefined)	inactive
CCCCCCCCC(CO)CCCCCC (centres undefined)	inactive
COc1cc(O)c(C(=O)c2ccccc2)cc1S(=O)(=O)O	inactive
O=C(O)c1ccc2c(c1)C(=O)OC2=O	inactive
Cc1ccc(C)c(OCCCC(C)(C)C(=O)O)c1	inactive
CC(=O)OC(C)c1ccccc1 (centres undefined)	inactive
CCOC(=O)c1ccccc1C	inactive
CC(=O)OCc1ccccc1	inactive
CCCC=C(C=O)CC	inactive

target: Estrogen receptor (Homo sapiens) (UniProt P03372); assay: OT_ERa_GFPERaERE_0120: Odyssey Thera (OT) 2-hour HeLa Transcription Induction Assay for Estrogen Receptor (AID 2283382)
Summary of the method: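 Two-hour compound treatment of HeLa cells preceded microscopy imaging of an inducible fluorescent reporter. Image-based quantification gave one endpoint, analysed for signal increase relative to DMSO controls.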

Compound	outcome	AC50
C=C[Si](OCCOC)(OCCOC)OCCOC	inactive	
Cc1c(C(=O)c2c[nH]n(C)c2=O)ccc(S(C)(=O)=O)c1C1=NOCC1	inactive	
CC(=O)/C=C/C1C(C)=CCCC1(C)C (centres undefined)	inactive	
CN(C)Cc1cc(CN(C)C)c(O)c(CN(C)C)c1	inactive	
CCC[Si](OC)(OC)OC	inactive	
CCCCC(C=O)CC (centres undefined)	inactive	
CC1(C)[C@@H]2CC[C@@]1(C)C(=O)C2	inactive	
CC(=O)c1ccccc1O	inactive	
CCCCCCO	inactive	
O=C(Oc1ccccc1)c1ccccc1O	inactive	
CC(=O)OC1CCCCC1C(C)(C)C (centres undefined)	inactive	
C=C[C@@]1(C)CC(=O)[C@]2(O)[C@@]3(C)[C@@H](O)CCC(C)(C)[C@@H]3[C@H](O)[C@H](OC(C)=O)[C@@]2(C)O1	inactive	
CCCCC(CC)COS(=O)(=O)O (centres undefined)	inactive	
CCCCCCCCCC(C)=O	inactive	
CCCCCCCCCCCCCC(=O)OC(C)C	inactive	
CCCCOCCOC(=O)COc1ccc(Cl)cc1Cl	inactive	
O=C(OCCc1ccccc1)c1ccccc1	inactive	
CC1=CCC2CC1C2(C)C (centres undefined)	inactive	
CCCCCCCCC(CO)CCCCCC (centres undefined)		17.7 µM (active)
COc1cc(O)c(C(=O)c2ccccc2)cc1S(=O)(=O)O	inactive	

Compound	outcome	AC50
Fc1ccc(Br)cc1	inactive	
NC(=O)Nc1ccccc1	inactive	
CC(C)(c1ccccc1)c1ccc(Nc2ccc(C(C)(C)c3ccccc3)cc2)cc1	inactive	
O=C(O)c1ccc2c(c1)C(=O)OC2=O		22.6 µM (active)
Cc1ccc(C)c(OCCCC(C)(C)C(=O)O)c1	inactive	
N#Cc1ccc(C(c2ccc(C#N)cc2)n2cncn2)cc1	inactive	
CC(=O)OC(C)c1ccccc1 (centres undefined)	inactive	
CCCCCC(=O)OCC	inactive	
CCC1COC(=O)O1 (centres undefined)	inactive	
CCOC(=O)c1ccccc1C	inactive	
CCCCNC(=S)NCCCC	inactive	
O=C(O)C1CCC(C(=O)O)CC1 (centres undefined)	inactive	
CCC(C)(O)CCCC(C)C (centres undefined)	inactive	
CCOC(=O)C1=NOC(c2ccccc2)(c2ccccc2)C1	inactive	
CC(=O)OCc1ccccc1	inactive	
CCCC=C(C=O)CC	inactive	
CCCCC(CC)COC(=O)/C=C/c1ccc(OC)cc1 (centres undefined)	inactive	
O=C(O)CCC(=O)O	inactive	
C1CNCCN1	inactive	
